Experimental data published in PubChem BioAssay AID1159580 (chemical genetic matrix, 2015).
Among all 5,500 compounds or so, about 2,000 (36%) were called active. Another 18% or so got no clear call; they are omitted. Cut-off read from the data, not from the text of the source: active = normalized growth mostly below about 0.91 (no sharp cut-off); inconclusive = no clear call, values can overlap the other calls; inactive = mostly above about 0.92. The list shows a part of the results.

Assay: chemical genetic growth profiling, strain panel (AID 1159580);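 note: tested at 20 µM; growth read once vehicle control cultures reached saturation at 30 °C; 1 = growth at the plate median or of vehicle wells; lower values mean less growth of the strain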
Conditions: growth OD
[1] = S. cerevisiae deletion strains, locus YAL013W, strain DEP1, stronger effect = lower value
[2] = S. cerevisiae deletion strains, locus YAL040C, strain CLN3, stronger effect = lower value
[3] = S. cerevisiae deletion strains, locus YER002W, strain NOP16, stronger effect = lower value
[4] = S. cerevisiae deletion strains, locus YGR078C, strain PAC10, stronger effect = lower value
[5] = S. cerevisiae deletion strains, locus YNL153C, strain GIM3, stronger effect = lower value
[6] = S. cerevisiae deletion strains, locus YNL175C, strain NOP13, stronger effect = lower value
[7] = S. cerevisiae deletion strains, locus YNL197C, strain WHI3, stronger effect = lower value
[8] = S. cerevisiae deletion strains, locus YNL224C, strain SQS1, stronger effect = lower value
[9] = S. cerevisiae deletion strains, locus YOR083W, strain WHI5 (second series), stronger effect = lower value
[10] = S. cerevisiae deletion strains, locus YBR229C, strain ROT2, stronger effect = lower value
[11] = S. cerevisiae deletion strains, locus YDL101C, strain DUN1, stronger effect = lower value
[12] = S. cerevisiae deletion strains, locus YDR150W, strain NUM1, stronger effect = lower value
[13] = S. cerevisiae deletion strains, locus YEL061C, strain CIN8, stronger effect = lower value
[14] = S. cerevisiae deletion strains, locus YHR030C, strain SLT2, stronger effect = lower value
[15] = S. cerevisiae deletion strains, locus YJR043C, strain POL32, stronger effect = lower value
[16] = S. cerevisiae deletion strains, locus YJR075W, strain HOC1, stronger effect = lower value
[17] = S. cerevisiae deletion strains, locus YLR039C, strain RIC1, stronger effect = lower value
[18] = S. cerevisiae deletion strains, locus YLR262C, strain YPT6, stronger effect = lower value
[19] = S. cerevisiae deletion strains, locus YMR263W, strain SAP30, stronger effect = lower value
[20] = S. cerevisiae deletion strains, locus YNL322C, strain KRE1, stronger effect = lower value
[21] = S. cerevisiae deletion strains, locus YPL241C, strain CIN2, stronger effect = lower value

Measured: normalized growth

Cc1cccc(C)c1NC(=O)C[N+](C)(C)C
inactive: [1] 1.03 | [2] 0.995 | S. cerevisiae deletion strains, locus YCL061C, strain MRC1 (second series), stronger effect = lower value 1 | S. cerevisiae deletion strains, locus YDR363W, strain ESC2, stronger effect = lower value 1.01 | [3] 1.01 | [4] 0.984 | S. cerevisiae deletion strains, locus YGR229C, strain SMI1, stronger effect = lower value 1 | [5] 1.01 | [6] 0.993 | [7] 0.989 | [8] 1.01 | [9] 1.02

CN1C2CCC1CC(=NO)C2
inactive: [1] 0.993 | [10] 0.982 | [11] 1.02 | [12] 0.991 | [13] 0.997 | [4] 1 | [14] 1.07 | S. cerevisiae deletion strains, locus YHR087W, strain rtc3, stronger effect = lower value 0.993 | S. cerevisiae deletion strains, locus YJL187C, strain SWE1, stronger effect = lower value 0.989 | [15] 0.986 | [16] 0.984 | S. cerevisiae deletion strains, locus YKL190W, strain CNB1, stronger effect = lower value 0.994 | [17] 0.998 | S. cerevisiae deletion strains, locus YLR058C, strain SHM2 (second series), stronger effect = lower value 0.983 | S. cerevisiae deletion strains, locus YLR085C, strain ARP6, stronger effect = lower value 1.02 | [18] 0.997 | S. cerevisiae deletion strains, locus YML094W, strain GIM5, stronger effect = lower value 1.01 | S. cerevisiae deletion strains, locus YMR219W, strain ESC1, stronger effect = lower value 1.01 | [19] 0.986 | [5] 1.03 | S. cerevisiae deletion strains, locus YNL298W, strain CLA4 (second series), stronger effect = lower value 1.03 | [20] 1 | S. cerevisiae deletion strains, locus YNR030W, strain Alg12, stronger effect = lower value 0.986 | S. cerevisiae deletion strains, locus YPL055C, strain LGE1, stronger effect = lower value 0.984 | [21] 0.975 | S. cerevisiae deletion strains, locus YPR135W, strain CTF4, stronger effect = lower value 1.03

CO[C@@]1(NC(=O)CSCC#N)C(=O)N2C(C(=O)O)=C(CSc3nnnn3C)CS[C@@H]21
inactive: [2] 1.01 | [3] 0.986 | [4] 1 | [16] 1 | [6] 0.995 | [7] 1 | [8] 1 | [9] 1 | [21] 1

CCCc1occc(=O)c1/C=C/O
inactive: [1] 0.98 | S. cerevisiae deletion strains, locus YBR021W, strain FUR4, stronger effect = lower value 0.999 | [10] 0.987 | S. cerevisiae deletion strains, locus YCL029C, strain bik1, stronger effect = lower value 0.97 | S. cerevisiae deletion strains, locus YDL035C, strain GPR1, stronger effect = lower value 0.981 | S. cerevisiae deletion strains, locus YDL074C, strain BRE1, stronger effect = lower value 1.01 | [11] 0.982 | S. cerevisiae deletion strains, locus YDL134C, strain PPH21, stronger effect = lower value 0.939 | S. cerevisiae deletion strains, locus YDL185W, strain tfp1, stronger effect = lower value 0.97 | S. cerevisiae deletion strains, locus YDL192W, strain arf1, stronger effect = lower value 0.923 | S. cerevisiae deletion strains, locus YDR101C, strain arx1, stronger effect = lower value 0.943 | [12] 0.983 | S. cerevisiae deletion strains, locus YDR162C, strain NBP2, stronger effect = lower value 0.927 | S. cerevisiae deletion strains, locus YDR318W, strain mcm21, stronger effect = lower value 0.942 | S. cerevisiae deletion strains, locus YDR388W, stronger effect = lower value 0.964 | [13] 0.98 | S. cerevisiae deletion strains, locus YER110C, stronger effect = lower value 0.963 | S. cerevisiae deletion strains, locus YER155C, strain BEM2, stronger effect = lower value 0.967 | S. cerevisiae deletion strains, locus YER167W, strain BCK2, stronger effect = lower value 0.936 | S. cerevisiae deletion strains, locus YGL078C, strain dbp3, stronger effect = lower value 1 | S. cerevisiae deletion strains, locus YGL086W, strain mad1, stronger effect = lower value 0.979 | S. cerevisiae deletion strains, locus YGL248W, strain PDE1, stronger effect = lower value 0.949 | [4] 0.964 | S. cerevisiae deletion strains, locus YGR135W, strain pre9, stronger effect = lower value 0.948 | S. cerevisiae deletion strains, locus YGR252W, strain gcn5, stronger effect = lower value 0.925 | [14] 0.986 | S. cerevisiae deletion strains, locus YHR079C, strain IRE1 (second series), stronger effect = lower value 0.959 | S. cerevisiae deletion strains, locus YHR094C, strain hxt1, stronger effect = lower value 0.957 | S. cerevisiae deletion strains, locus YHR129C, strain ARP1, stronger effect = lower value 0.974 | S. cerevisiae deletion strains, locus YHR200W, strain rpn10, stronger effect = lower value 0.95 | S. cerevisiae deletion strains, locus YIL066C, strain RNR3, stronger effect = lower value 0.97 | S. cerevisiae deletion strains, locus YIL073C, strain SPO22, stronger effect = lower value 0.992 | S. cerevisiae deletion strains, locus YIL125W, strain kgd1, stronger effect = lower value 0.964 | S. cerevisiae deletion strains, locus YIR030C, strain dcg1, stronger effect = lower value 0.955 | S. cerevisiae deletion strains, locus YJL095W, strain BCK1, stronger effect = lower value 0.909 | S. cerevisiae deletion strains, locus YJL134W, strain LCB3, stronger effect = lower value 0.984 | S. cerevisiae deletion strains, locus YJL168C, strain set2, stronger effect = lower value 0.987 | S. cerevisiae deletion strains, locus YJL187C, strain SWE1 (second series), stronger effect = lower value 0.963 | [15] 0.943 | [16] 0.945 | S. cerevisiae deletion strains, locus YKL009W, strain mrt4, stronger effect = lower value 1.02 | S. cerevisiae deletion strains, locus YKL068W, stronger effect = lower value 0.972 | S. cerevisiae deletion strains, locus YKL085W, strain MDH1 (second series), stronger effect = lower value 0.96 | S. cerevisiae deletion strains, locus YKL085W, strain MDH1, stronger effect = lower value 0.96 | [17] 0.929 | S. cerevisiae deletion strains, locus YLR058C, strain SHM2, stronger effect = lower value 0.973 | S. cerevisiae deletion strains, locus YLR102C, strain apc9, stronger effect = lower value 0.966 | [18] 0.922 | S. cerevisiae deletion strains, locus YLR268W, strain sec22, stronger effect = lower value 0.98 | S. cerevisiae deletion strains, locus YLR330W, strain CHS5, stronger effect = lower value 0.969 | S. cerevisiae deletion strains, locus YLR342W, strain FKS1 (second series), stronger effect = lower value 0.982 | S. cerevisiae deletion strains, locus YLR371W, strain rom2, stronger effect = lower value 0.964 | S. cerevisiae deletion strains, locus YLR418C, strain cdc73, stronger effect = lower value 0.872 | S. cerevisiae deletion strains, locus YML016C, strain PPZ1, stronger effect = lower value 0.97 | S. cerevisiae deletion strains, locus YML032C, strain rad52, stronger effect = lower value 0.925 | S. cerevisiae deletion strains, locus YML124C, strain tub3, stronger effect = lower value 0.954 | S. cerevisiae deletion strains, locus YMR078C, strain ctf18, stronger effect = lower value 0.931 | S. cerevisiae deletion strains, locus YMR223W, strain ubp8, stronger effect = lower value 0.969 | [19] 0.975 | S. cerevisiae deletion strains, locus YMR307W, strain GAS1, stronger effect = lower value 0.94 | S. cerevisiae deletion strains, locus YNL067W, strain RPL9B, stronger effect = lower value 0.962 | S. cerevisiae deletion strains, locus YNL233W, strain BNI4, stronger effect = lower value 0.962 | S. cerevisiae deletion strains, locus YNL250W, strain rad50, stronger effect = lower value 0.975 | S. cerevisiae deletion strains, locus YNL271C, strain bni1, stronger effect = lower value 0.972 | S. cerevisiae deletion strains, locus YNL298W, strain CLA4, stronger effect = lower value 0.976 | S. cerevisiae deletion strains, locus YNL307C, strain MCK1, stronger effect = lower value 0.956 | [20] 0.986 | S. cerevisiae deletion strains, locus YNR052C, strain pop2, stronger effect = lower value 0.993 | S. cerevisiae deletion strains, locus YOL006C, strain TOP1, stronger effect = lower value 0.854 | S. cerevisiae deletion strains, locus YOL012C, strain htz1 1.14 | S. cerevisiae deletion strains, locus YOL147C, strain pex11, stronger effect = lower value 0.983 | S. cerevisiae deletion strains, locus YOR061W, strain CKA2, stronger effect = lower value 0.998 | S. cerevisiae deletion strains, locus YOR069W, strain VPS5, stronger effect = lower value 0.974 | S. cerevisiae deletion strains, locus YOR136W, strain idh2, stronger effect = lower value 0.985 | S. cerevisiae deletion strains, locus YOR144C, strain elg1, stronger effect = lower value 0.962 | S. cerevisiae deletion strains, locus YOR184W, strain ser1, stronger effect = lower value 0.922 | S. cerevisiae deletion strains, locus YOR316C, strain cot1, stronger effect = lower value 0.964 | [21] 0.979 | S. cerevisiae deletion strains, locus YPR119W, strain clb2, stronger effect = lower value 0.964 | S. cerevisiae deletion strains, locus YPR141C, strain kar3, stronger effect = lower value 0.946 | S. cerevisiae deletion strains, locus YPR163C, strain tif3, stronger effect = lower value 0.986 | S. cerevisiae deletion strains, locus YPR167C, strain met16, stronger effect = lower value 0.958 | S. cerevisiae deletion strains, strain wtn01, stronger effect = lower value 0.995 | S. cerevisiae strains, strain wild type, stronger effect = lower value 0.968
active: S. cerevisiae deletion strains, locus YDR502C, strain sam2, stronger effect = lower value 0.913 | S. cerevisiae deletion strains, locus YKR001C, strain vps1, stronger effect = lower value 0.85
